From the supplement of paper PMC10681739 come the findings set out here.
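Further: Full-length recombinant human ETS1 or RUNX1 bound to double-stranded 36-bp genomic probes on microarrays, detected by protein-specific primary antibody and Alexa488 secondary, spot fluorescence as median of four replicate spots.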

Chain of RUNX1 (Q01196 whole entry): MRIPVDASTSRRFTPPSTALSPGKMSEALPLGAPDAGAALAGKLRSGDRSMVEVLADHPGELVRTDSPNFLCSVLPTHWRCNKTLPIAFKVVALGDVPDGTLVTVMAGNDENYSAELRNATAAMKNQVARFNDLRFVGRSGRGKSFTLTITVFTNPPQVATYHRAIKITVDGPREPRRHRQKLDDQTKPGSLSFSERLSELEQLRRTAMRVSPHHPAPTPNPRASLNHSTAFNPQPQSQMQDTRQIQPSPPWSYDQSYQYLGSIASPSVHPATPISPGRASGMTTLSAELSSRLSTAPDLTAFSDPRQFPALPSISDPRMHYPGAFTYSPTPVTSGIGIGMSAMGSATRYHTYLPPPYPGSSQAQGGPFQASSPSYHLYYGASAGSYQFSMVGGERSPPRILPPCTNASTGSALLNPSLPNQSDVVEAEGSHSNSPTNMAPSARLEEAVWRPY

The assay has as its target RUNX1 (UniProt Q01196). The assay can be described thus: RUNX1 binding intensity (PBM fluorescence) in presence of ETS1, normalised to RUNX1-only experiment (arbitrary fluorescence units); higher = stronger binding. The settings on record: RUNX1 concentration 2 nM; ETS1 concentration 25 nM. The method, then:
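Cooperative gcPBM on 36-bp genomic probes with neighbouring ETS1 and RUNX1 sites. Recombinant human RUNX1 (2 nM) was incubated alone or with ETS1 (25 nM) and detected with anti-RUNX1 antibody plus Alexa488 secondary. Values are medians over 4 replicate spots; the RUNX1+ETS1 data were normalised to the RUNX1-only data. The probes sit in constant array flanks that are not printed.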
Regarding CAAAGGTTAAATGCAGGATGTGGTTTCTGCAGACTC, the RUNX1 binding intensity amounted to 3990. GGGACGGGGAGGGCAGGATGTGGTCGCTCTTCCCTC: the RUNX1 binding intensity is 1750. Then GGGGGAGTTTTCGGAAGCGCTAACCGCGTTGGGGCC, with 954.

In the case of ATACTGAGTCATTTCCTGTGGTGTTATTGTGTTGTA, the RUNX1 binding intensity came out at 1570. The same measure for CTCTCCACCTCCTTCCGACCAGGACCGCACCCCCCC: 1650.

GCGAAAGGAACTTCCTTTGCATGCGGTCAGAGTGCT: the RUNX1 binding intensity came out at 2490. The same measure for GACTATGTGCTTCCGGTCTCCAATACCGCAGGAGGG: 2690; for AATAAAGCTACAGACTTCCGCCCACAGGTCGCCGCT: 1360; for ACCGCCGGAAGTTTCTGCCGCGGCTTTGCGGGGACG: 1760. Then GTTCTCCACATCCTGTTCCGTAGCTGTGGTGCACCG, with 8880; and ACCAGAAGCACTGCAGGATGTGGTATCAAGACGCCT, with 1160; and GTGGGAGCGGAAGCCTGAGCGGCCTGCGGCCTCCGG, with 1040.

Take GTTAGAGGAAGAGGAAGCGGTCAAGAGATCGTCACA: the RUNX1 binding intensity was determined as 1810.

With CTTCTTTCCAGAGGATGTGGCTTCAGCGGGAGAGCT, the RUNX1 binding intensity worked out at 1030. Take GTTCTTATCCTGTGGCTCGTTTGTGGTTACTGACAT: the RUNX1 binding intensity amounted to 4260. In the case of GGGGCTGGGAAAGGATGTGGTAAGGGCCAGTCAGTC, the RUNX1 binding intensity was found to be 1920. For the sequence ATCAGAGCGGAAATCTCAGTCTTGTGTGGGGACCTG, the RUNX1 binding intensity stood at 919. The same measure for CTGCTTCCGGCCCCGGGGTTCGCTACCCCACAATCC: 2530; for ACCTCTCTCACTTCCTACCAGAGAACCACAGCCAAG: 2150. CAGGCCTTTCCTGCTATCGTTTGTGGTTTGAGCAGT: the RUNX1 binding intensity worked out at 3830. The same measure for TTTCAAAACCCGGAAATGACCGCCAGGCTGGCATCA: 1380.

TCCAGCGGAAGGGGGCATCTTTGCGGCAGAGGCAGC: the RUNX1 binding intensity was 979. Regarding GCCTGAAGGACTTCCGGGAACCGCAAAGCACGGTGT, the RUNX1 binding intensity turned out to be 3430. The same measure for ATCTTAAGTGTTTCCTGACACCACAAATCCCCAAAC: 1020. The same measure for GCCGTGGGTACGACCGGAAGCCGCAGGTGGGTGAAG: 1540; for AAAGAGGAAATCACATACCCGAAAACCACATGCACA: 1200; for CCGCCGCGCGCCGGATGCTAAGACCGCGATTTCCCC: 1110. Regarding CACCAGGACGCAACAGGAAACCACAAAGGCCTGAGA, the RUNX1 binding intensity came out at 5270.

In the case of GCGCCCGGAAGGAAGGCTGGGGTAGGTTGTGGTTTC, the RUNX1 binding intensity was found to be 1140. The same measure for CACCTAAAGCCATTGGGATGTGGTTTCTCTTTTTCA: 1010; for TGGATGGCAAGCAACGGAAACCGCAAACAGGGCTGT: 26600; for ACCGGATGCCGGGGCACCGCCAGATGTGGCCACGAG: 941. Then GCCCAGGCAGGAAGCCAGGCGCCCACAGGTTGGCAG, with 923. Consider TGCGCCGCTTCCGCTGCCCGAGGAAGAGCCGCAGTC, for which the RUNX1 binding intensity is 1870. Then TGGGCAAGATATCCTGGAAGTGGTTAAAAAAAATTA, with 1060; and CCTCACAGGGACTTCCTTCCCCGCGGTTCAGGAATC, with 1100; and GCAACTGAACAGGAAACTAAAAAACCACAACACTTA, with 7890. Then GAAAGCTGCACTATTTCCTGAGGTTAGAGGTTTAAA, with 1040; and TTGGTCAGGATGTGGCTGAAGAAGCCACAAGAAAAA, with 1130; and GTGAACTTCCTCCCCCACTGCCTATTTTTACCGCAG, with 3950.
